# The panel holds about 79,000 compounds, 15% with a hit somewhere; the sample as a whole holds those more often. A number with no mark means an inactive call. Active and inactive are the calls of the source. Rule as the data show it: active = growth inhibition above about 70%; inactive = the rest.
# Columns and labels:
# [1] = NCI Yeast Anticancer Drug Screen. Data for the rad50 strain (AID 155);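 also: 0% = growth of vehicle-only cultures of the same strain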; details: S. cerevisiae rad50 strain growth inhibition, hits give high values
# How it was run: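 Vehicle-treated cultures provide the reference for the growth inhibition reported for compound-exposed, repair-deficient yeast.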
# [2] = NCI Yeast Anticancer Drug Screen. Data for the mec2-1 strain (AID 157); details: S. cerevisiae mec2-1 strain, hits give high values
# How it was run: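 Mutant yeast (mec2-1) grown with compound; growth inhibition relative to vehicle control reported.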
# [3] = NCI Yeast Anticancer Drug Screen. Data for the sgs1 mgt1 strain (AID 161);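 also: 0% = growth of cultures given vehicle only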; details: S. cerevisiae sgs1 mgt1 strain, hits give high values
# How it was run: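 Percent growth inhibition was derived by comparing compound-exposed mutant yeast with vehicle-exposed cultures. The strain carries alterations in DNA damage repair.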
# [4] = NCI Yeast Anticancer Drug Screen. Data for the cln2 rad14 strain (AID 165);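 also: 0% = growth equal to vehicle treated cultures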; details: S. cerevisiae cln2 rad14 strain, hits give high values
# How it was run: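 Readout is yeast growth inhibition versus vehicle-treated controls, using a strain with cln2 and rad14 alterations exposed to compound.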
# [5] = NCI Yeast Anticancer Drug Screen. Data for the bub3 strain (AID 167); details: S. cerevisiae bub3 mutant strain, hits give high values
# How it was run: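 Mutant yeast screening strain plus compound; vehicle-treated cultures serve as the 0% inhibition reference.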
# [6] = NCI Yeast Anticancer Drug Screen. Data for the mlh1 rad18 strain (AID 175); details: S. cerevisiae mlh1 rad18 strain growth inhibition, hits give high values
# How it was run: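 Genetically defined yeast (DNA repair-deficient) exposed to compounds; growth inhibition determined relative to vehicle.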
# [7] = at 5.0 µM (retest, dose inferred, filed as 0.5)
# [8] = at 50.0 µM (retest, dose inferred, filed as 5.0)
SMILES,"growth inhibition [1, 7]","growth inhibition [1, 8]",growth inhibition ([1]; at 50.0 µM),"growth inhibition [2, 7]","growth inhibition [2, 8]",growth inhibition ([2]; at 50.0 µM),"growth inhibition [3, 7]","growth inhibition [3, 8]",growth inhibition ([3]; at 50.0 µM),"growth inhibition [4, 7]","growth inhibition [4, 8]",growth inhibition ([4]; at 50.0 µM),"growth inhibition [5, 7]","growth inhibition [5, 8]",growth inhibition ([5]; at 50.0 µM),"growth inhibition [6, 7]","growth inhibition [6, 8]",growth inhibition ([6]; at 50.0 µM)
CC12OC(=O)C(C(N)=O)=C1C=C(c1ccccc1)CC2c1ccccc1 (stereo not given),-1%,23%,65%,12%,53%,43.9%,-5%,67%,86.8% (active),-3%,21%,82.5% (active),-4%,60%,87.5% (active),11%,83% (active),86.1% (active)
O=C1c2ccccc2-c2nc3ncccc3cc21,27%,93% (active),95.7% (active),6%,83% (active),56.1%,4%,78% (active),42.2%,6%,63%,57.9%,4%,57%,79.4% (active),-5%,88% (active),71.4% (active)
Cc1cc([N+](=O)[O-])c2nnnn2c1,5%,59%,-1.75%,2%,28%,1.4%,0%,31%,-15.2%,-1%,4%,-9.75%,-1%,28%,22.4%,7%,65%,34%
Cc1c(C)c(C[P+](CCP(c2ccccc2)c2ccccc2)(c2ccccc2)c2ccccc2)c(C)c(C)c1C[P+](CCP(c1ccccc1)c1ccccc1)(c1ccccc1)c1ccccc1,18%,36%,29.8%,11%,13%,16.5%,7%,41%,59.5%,-14%,2%,-1.3%,14%,21%,-5.8%,13%,33%,35.2%
CC1CCC(=NNC(N)=O)CC1 (stereo not given),-1%,-6%,3.9%,-11%,-2%,-10.9%,-1%,-4%,2.45%,-5%,-1%,34.9%,-3%,-3%,9.5%,-1%,-4%,-19.2%
COc1ccc(C2C3=C(CCCC3=O)Oc3cc4c(cc32)OCO4)c(OC)c1 (stereo not given),17%,92% (active),3.95%,-3%,90% (active),18.8%,6%,92% (active),-11.7%,6%,88% (active),-6.1%,8%,94% (active),1.05%,4%,92% (active),8.95%
CC(C)C1=CC(=O)C(C)(C2C(O)CC3(C)C4CC=C5C(CCC(O)C5(C)C)C4(C)C(=O)CC23C)O1 (stereo not given),65%,80% (active),73.2% (active),78% (active),87% (active),74.5% (active),64%,74% (active),68.8%,54%,83% (active),75% (active),78% (active),86% (active),62.2%,85% (active),89% (active),69.4%
O=C(CCC(O)(c1ccccc1)c1ccccc1)c1ccccc1,-4%,97% (active),65.8%,-13%,98% (active),-11.9%,-11%,98% (active),13.2%,-89%,99% (active),-27.2%,-9%,46%,4.9%,-3%,98% (active),70.5% (active)
[N-]=[N+]=Nc1ccnc2ccc(C3CCCCC3)cc12,-8%,99% (active),56.5%,-8%,100% (active),30.9%,-8%,99% (active),94.8% (active),6%,99% (active),51.1%,-4%,99% (active),67.3%,-2%,99% (active),91.7% (active)
CC(C=O)Cc1ccccc1 (stereo not given),2%,-6%,-8.9%,5%,-1%,-8.05%,3%,-4%,-3.35%,-2%,-8%,37%,-1%,-4%,10.3%,-4%,-8%,-1.45%
CCC/C(=N\NC(=S)N(C)C)c1ccccn1,89% (active),99% (active),99.5% (active),97% (active),99% (active),99.6% (active),88% (active),99% (active),99.5% (active),80% (active),99% (active),99.4% (active),85% (active),98% (active),99.5% (active),94% (active),99% (active),99.5% (active)
c1ccc2c(c1)Sc1nccc3ccnc-2c13,92% (active),95% (active),82.3% (active),28%,93% (active),79.3% (active),23%,92% (active),80.7% (active),10%,88% (active),72.8% (active),25%,92% (active),79.7% (active),50%,91% (active),79.2% (active)
COC1/C=C\C=C(/C)C(=O)Nc2cc3nc4cc(Br)ccc4oc-3c(c2=O)CC(C)CC(OC)C(O)C(C)/C=C(\C)C1OC(N)=O (stereo not given),54%,95% (active),90.2% (active),81% (active),96% (active),92% (active),46%,94% (active),89.9% (active),50%,96% (active),83.2% (active),79% (active),96% (active),91.8% (active),81% (active),95% (active),89.4% (active)
CSC(SC)C(SC)SC,1%,98% (active),1.65%,1%,99% (active),-5.4%,-4%,99% (active),0.65%,6%,99% (active),16.6%,0%,99% (active),-2.35%,-1%,99% (active),-1.15%
O=C1Oc2ccccc2C(=O)/C1=C/N1C(=O)/C(=C/c2ccc3c(c2)OCO3)SC1=S,7%,76% (active),60.9%,-7%,78% (active),47.8%,4%,66%,80.2% (active),-13%,82% (active),70.5% (active),31%,30%,66.3%,-4%,77% (active),44.3%
Nc1ncnc2c1ncn2C1OCC(O)C1O (stereo not given),24%,66%,81.6% (active),33%,68%,78.2% (active),20%,74% (active),72.9% (active),29%,58%,64.5%,20%,82% (active),82.7% (active),21%,86% (active),82.2% (active)
CCCCNC(=S)NC1OC(CO)C(O)C(O)C1O (stereo not given),2%,7%,99.3% (active),2%,10%,99.4% (active),-1%,0%,99.5% (active),-4%,-3%,99% (active),-4%,-4%,99.2% (active),-1%,20%,99% (active)
BrCc1ccc([Si](c2ccccc2)(c2ccccc2)c2ccc(CBr)cc2)cc1,-3%,-16%,48.1%,14%,8%,20.1%,-15%,-18%,53%,-1%,-25%,78.5% (active),-2%,-15%,10.5%,3%,-30%,53.5%
COc1ccc(SC2=C(N(C)C(C)=O)C(=O)c3ccccc3C2=O)cc1,98% (active),99% (active),99.5% (active),97% (active),100% (active),99.7% (active),97% (active),100% (active),99.7% (active),95% (active),99% (active),99.7% (active),99% (active),99% (active),99.6% (active),98% (active),99% (active),99.6% (active)
O=[N+]([O-])c1ccc(C(Nc2ccccc2)c2ccc3cccnc3c2O)cc1 (stereo not given),-5%,83% (active),71.9% (active),-1%,82% (active),80% (active),-10%,85% (active),76% (active),-37%,79% (active),81.3% (active),-11%,85% (active),58.6%,4%,85% (active),82.2% (active)

# Source: PubChem BioAssay (NCI)
